# Data as given in ChEMBL document CHEMBL4513216, “Probing the Open Global Health Chemical Diversity Library for Multistage-Active Starting Points for Next-Generation Antimalarials” (ACS Infect Dis, 2020).
# About 8,600 (12%) of roughly 69,000 compounds showed an effect of 50% or more. Only a selection was taken, and strong results are over-represented in it overall.
# Tested on: Plasmodium berghei
# Test: Screen against P. berghei liver stage (PbLuc), transformed with Luciferase, at 10uM
# Format: functional, HepG2
# Settings: tested at 10 uM
row,Compound,INHIBITION
1,COc1cc(CNc2cnn(CC(F)F)c2)ccc1O,21.9%
2,O=C(NCC1CCOC1)N1CCN(Cc2ccc3c(c2)OCO3)CC1 (centres undefined),33.3%
3,CCc1nnc2n1CCN(C(=O)CN(C)Cc1ccccc1)C2,20.1%
4,CN(C)CC(=O)N1CC2(CCN(Cc3ccccc3)C2)C1,-2.35%
5,O=C1CCNc2ncc(-c3ccc(Cl)cc3)cc2CN1C1CC1,7.85%
6,CCn1cnnc1CNC(=O)c1ccc(Cl)cc1F,36.2%
7,Cc1ccc(CN2CCN(Cc3ccc(N(C)C)nc3)CC2=O)cc1C,44%
8,CN(C)C(=O)[C@H]1C[C@H]2CN(S(=O)(=O)c3ccccc3)C[C@@H]1O2,33.4%
9,CCn1ccc2ccnc(CC3CN(C(=O)c4ccc(F)cc4)C3)c21,16.5%
10,CC(C)CC(=O)N1CCN(Cc2cc(-c3ccncc3)nn2C)CC1,-23.8%
11,O=C(CNC(=O)C1CC1)NCc1ccc(Cl)s1,-56.4%
12,Cc1cccc(S(=O)(=O)N2C[C@@H]3C[C@H](C(=O)NCC(C)C)[C@H](C2)O3)c1,45.2%
13,O=S(=O)(c1ccccc1)N1CCCC(c2nccs2)C1 (centres undefined),31.6%
14,COc1cccc(OC)c1-c1ccnc2cc(CC(=O)NC(C)C)nn12,54.5%
15,CCN1CCN(C(=O)c2ccc3c(c2)NC(=O)CN3)[C@H]2CS(=O)(=O)C[C@H]21,73%
16,O=C([C@H]1CCCO1)N1CCc2ncnc(NC3CC3)c2CC1,48.5%
17,COCC(=O)N1CCN(C(=O)Cc2cccs2)[C@H]2CS(=O)(=O)C[C@H]21,-6.11%
18,Cn1ncc2c1CCCC2NCc1cnc(-c2ccccc2)nc1 (centres undefined),33%
19,O=C(Cc1ccccc1Cl)Nc1ccn(CCN2CCOCC2)n1,45.8%
20,Cn1cc(CN2CC[C@@H]3[C@@H](CO[C@H]3CNC(=O)c3ccco3)C2)cn1,-16.9%
21,Cc1ccc(C(CNC(=O)NCc2ccccn2)N2CCOCC2)o1 (centres undefined),11.783%
22,CN(C)C(=O)CC1CC2(CCN(Cc3cccs3)CC2)c2ccccc21 (centres undefined),45.2%
23,CCCN1CCC(CNC(=O)C2(c3cc(C)cc(C)c3)CCC2)C1 (centres undefined),25.1%
24,O=C(COCC1CC1)Nc1ncccc1I,-2.98%
25,CS(=O)(=O)N1CCC(NC(=O)COc2ccc(Cl)c(Cl)c2)CC1,27.4%
26,O=C(NCc1cccs1)[C@]12COC[C@H]1CN(c1ncccn1)C2,2.41%
27,Cc1cc(C)n(CC2CCCN2C(=O)c2ccc3c(c2)COC3)n1 (centres undefined),51.6%

row,Compound,INHIBITION
1,NC(=O)C1(CCCc2cccnc2)CCCN(c2ncccn2)C1 (centres undefined),0.932%
2,Cc1ccc(S(=O)(=O)NC2CNC(=O)C2)cc1C (centres undefined),38.5%
3,O=C1CC(c2ccc(C(=O)O)cc2)c2c(sc3c2CCCC3)N1 (centres undefined),89.3%
4,CC(C)N(C(=O)Cn1nnnc1CCc1ccccc1)C(C)C,37.7%
5,CNC(=O)[C@@H]1[C@@H](c2ccccc2)CN2CCN(Cc3cc(C)no3)C[C@H]12,31.3%
6,c1cncc(N2CCOCC3(CCCN(c4nncs4)C3)C2)c1 (centres undefined),43.2%
7,CSCc1cc(C(=O)NC2(C#N)CCSC2)ccc1F (centres undefined),-77.6%
8,CCCNC(=O)CN1CCC(NC(=O)c2cc(CC)ccc2O)CC1,-23.15%
9,Cn1c(CN2CCN(c3cccnc3)CC2)cc2ccccc21,27.4%
10,CCC1CCC(NCCN2CCOCC2)CC1 (centres undefined),49.4%
11,c1cnc2nc(N3CCCC3c3nnc4n3CCCCC4)ccc2n1 (centres undefined),58.7%
12,Cc1nc(C)n(CC2CCCN(CC(=O)Nc3cccnc3)C2)n1 (centres undefined),57.2%
13,CCc1nccn1CC(=O)Nc1cccc(C(=O)OC)c1,-10.9%
14,CC(C)(C)n1nc(C(=O)NC2CCN(CC(N)=O)CC2)cc1C1CC1,5.03%
15,CC(C)C(Sc1nnc(NC2CC2)s1)C(=O)NCc1cccnc1 (centres undefined),-26.7%
16,Cn1cc(C[C@H]2[C@H](N3CCOCC3)CCN2C(=O)c2ccc[nH]2)cn1,55.5%
17,Cc1cc(C)c(C#N)c(NCCSc2nncn2C)n1,7.45%
18,CCOc1c(OC)cc(C=Cc2ncc(C(=O)NC)s2)cc1OC,52.6%
19,Cn1cc(CN2CC[C@H]3OCC[C@@H](C(=O)NCc4ccco4)[C@@H]3C2)cn1,5.96%
20,CN(Cc1nc(Cc2cccc(F)c2)no1)C1CCOCC1,-24.2%
21,CCN1CCc2cc(C(=O)N(C)C)c(NCC3CC3)nc2CC1,37.2%
22,Cn1nc(COc2cccnc2)c2c1CCN(Cc1ccco1)C2,31.4%
23,CNc1nc(C2CCCCN2C(=O)COC)nc2c1CN(C)CC2 (centres undefined),38.2%
24,CCN1CCN(c2ncc(-c3cc(C)no3)c(-c3ccoc3C)n2)CC1,48.9%
25,COc1cccc(CNCc2ccnc(N3CCOCC3)c2)c1OC,50.5%
26,CC(C)NC(=O)N1CCN(C(=O)C2CCOCC2)CC2(CNC(=O)C2)C1 (centres undefined),1.9%
27,CS(=O)(=O)N1CCCCC12CCCN(Cc1nccs1)C2 (centres undefined),60.3%
